Records with an inconclusive call do not appear. Activity calls are given as the source filed them. The calls were made as follows: active = hit-call score of the fitted dose curve at least 0.9, where 1 is the maximum; inconclusive = response in the unintended direction; inactive = score below 0.9.
The compounds below were run against human Dopamine Receptor D2 (DRD2), DRD2 (gene 1813) (UniProt P14416) (assay: NVS_GPCR_hDRD2s: NovaScreen (NVS) G Protein-Coupled Receptor Assay for human Dopamine Receptor D2 (DRD2) (AID 2283266)).
Procedure, shortened: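 Test compound (25 uM, duplicate in the primary screen; concentration series at follow-up) competed with radioligand for human DRD2 in CHO-derived membrane protein. Filter-based scintillation counting was done 1.5 hours after dosing, with loss of signal analysed against DMSO.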

Sequence of human Dopamine Receptor D2 (DRD2), DRD2 (gene 1813) (P14416 whole entry, looked up): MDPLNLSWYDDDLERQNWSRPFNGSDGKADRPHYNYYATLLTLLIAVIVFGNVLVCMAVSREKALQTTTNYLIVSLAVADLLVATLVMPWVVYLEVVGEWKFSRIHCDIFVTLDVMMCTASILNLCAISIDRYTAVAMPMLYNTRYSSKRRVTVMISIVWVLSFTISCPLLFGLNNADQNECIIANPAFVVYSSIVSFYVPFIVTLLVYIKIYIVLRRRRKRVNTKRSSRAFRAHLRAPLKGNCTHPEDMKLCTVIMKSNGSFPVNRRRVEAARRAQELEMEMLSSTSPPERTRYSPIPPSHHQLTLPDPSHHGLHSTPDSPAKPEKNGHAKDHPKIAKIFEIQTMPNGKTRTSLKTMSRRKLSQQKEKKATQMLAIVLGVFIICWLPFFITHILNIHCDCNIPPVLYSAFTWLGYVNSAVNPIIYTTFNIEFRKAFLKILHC

| SMILES | outcome | AC50 |
| --- | --- | --- |
| Cc1nc(-c2ccc3c(c2)CCN(CCC2CCC(NC(=O)/C=C/c4ccc(F)cc4)CC2)CC3)no1 (stereo unspecified) | inactive | – |
| Oc1ccc2c(c1)OC[C@@H](N1CCC(O)(c3ccc(F)cc3)CC1)[C@H]2O | inactive | – |
| COc1cc(S(=O)(=O)O)c(C)cc1N=Nc1c(O)ccc2cc(S(=O)(=O)O)ccc12 | – | 11.4 µM (active) |
| CCOC(=O)CCC(=O)OCC | inactive | – |
| NC(=O)Cn1c(=O)cc(CCN2CCN(c3nccc4sccc34)CC2)c2ccc(F)cc21 | – | 0.926 µM (active) |
| CN1CCN(Cc2cc(-c3ccc4[nH]c(=O)oc4c3)co2)[C@@H](c2ccc(F)cc2)C1 | inactive | – |
| CCCCC(CC)COC(=O)CC(C(=O)OCC(CC)CCCC)S(=O)(=O)O (stereo unspecified) | – | 16.5 µM (active) |
| Nc1nc(N)c2nc(CNc3ccc(C(=O)N[C@@H](CCC(=O)O)C(=O)O)cc3)cnc2n1 | – | 18.3 µM (active) |

These compounds were tested against human Histamine 1 Receptor (H1), HRH1 (gene 3269) (UniProt P35367) (assay: NVS_GPCR_hH1: NovaScreen (NVS) G Protein-Coupled Receptor Assay for human Histamine 1 Receptor (H1) (AID 2283268)).
Description: NVS_GPCR_hH1 is a biochemical, single-readout assay that uses extracted gene-proteins in a cell-free assay. Measurements were taken 1 hour after chemical dosing in a 96-well plate.NVS_GPCR_hH1 is one of one assay component(s) measured or calculated from the NVS_GPCR_hH1 assay. It is designed to make measurements of radioligand binding, a form of binding reporter, as detected with scintillation counting signals by Filter-based radiodetection technology.Data from the assay component NVS_GPCR_hH1 was analyzed into 1 assay endpoint. This assay endpoint, NVS_GPCR_hH1, was analyzed in the positive analysis fitting direction relative to DMSO as the negative control and baseline of activity. Using a type of binding reporter, loss-of-signal activity can be used to understand changes in the binding as they relate to the gene HRH1. Furthermore, this assay endpoint can be referred to as a primary readout, because the performed assay has only produced 1 assay endpoint. To generalize the intended target to other relatable targets, this assay endpoint is annotated to the gpcr intended target family, where the subfamily is rhodopsin-like receptor.
Binding assays used specific radioligands (tritiated, iodinated) with non-radioactive competitive displacement ligands in agonist or antagonist protocols (as indicated) and various reference compounds and inhibitors to titrate specific binding to receptors and transporters. Most enzyme assays (CYPs, kinases, phosphatases, proteases, HDACs) used recombinant protein and specific substrates (fluorescence mostly, some colorimetric and radioactive) and inhibitors, followed by a biochemical separation of substrate and product. All assays for the biochemical HTS were initially run in duplicate at a single concentration (10 uM for CYP450 assays and 25 uM for all others). […] Each assay was run with positive and negative controls, and concurrent controls on every plate. […]

Sequence of human Histamine 1 Receptor (H1), HRH1 (gene 3269) (P35367 whole entry, looked up): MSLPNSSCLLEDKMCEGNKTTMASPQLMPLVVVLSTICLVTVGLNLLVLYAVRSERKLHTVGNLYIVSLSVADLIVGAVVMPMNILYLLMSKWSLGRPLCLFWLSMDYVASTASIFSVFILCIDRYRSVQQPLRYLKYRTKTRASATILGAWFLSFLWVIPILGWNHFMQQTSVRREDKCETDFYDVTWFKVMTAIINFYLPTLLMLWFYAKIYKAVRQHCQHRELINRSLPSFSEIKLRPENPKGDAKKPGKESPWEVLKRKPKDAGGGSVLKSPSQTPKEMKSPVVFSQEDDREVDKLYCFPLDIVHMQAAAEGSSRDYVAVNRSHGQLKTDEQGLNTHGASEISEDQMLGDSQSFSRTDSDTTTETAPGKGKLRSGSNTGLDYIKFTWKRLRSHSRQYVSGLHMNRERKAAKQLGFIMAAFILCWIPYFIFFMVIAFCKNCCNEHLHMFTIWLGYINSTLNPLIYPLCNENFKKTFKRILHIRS

| SMILES | outcome | AC50 |
| --- | --- | --- |
| CCOC(=O)CCC(=O)OCC | inactive | – |
| NC(=O)Cn1c(=O)cc(CCN2CCN(c3nccc4sccc34)CC2)c2ccc(F)cc21 | – | 0.199 µM (active) |
| CCCCC(CC)COC(=O)CC(C(=O)OCC(CC)CCCC)S(=O)(=O)O (stereo unspecified) | – | 35.5 µM (active) |
